Compound activity deposited in PubChem by National Center for Advancing Translational Sciences (NCATS).
Compounds with a hit are over-represented: about 3.6% of the library has one in this group of screens.
TDP43 rescue: TDP-43 toxicity inhibition in yeast; TDP-43 expressing yeast growth rescue, BacTiter-Glo, 24 h; Potency, µM (series often up to 46.1 µM), inactives show top-dose growth rescue (activation), usual class: activators; 410,000 tested, 1.8% active; AID 652104; also: % of control where 0% means no effect; nearly all actives have a fitted effect of over 50% in size
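Growth rescue of TDP-43-toxic yeast measured as ATP luminescence (BacTiter-Glo). Cells grown to mid-log in raffinose, induced in galactose at OD600=0.02, exposed to compound 24 hr at 30 deg C.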
Mm-Cpn inhibitor: M. maripaludis TRiC chaperonin inhibition; purified Mm-Cpn ATPase, ADP Transcreener TR-FRET; Potency, µM (series often up to 76.9 µM), without a hit: top-dose activity, negative = inhibition, hits mostly inhibitors; 330,000 tested, 0.031% active; also: % is scaled to controls: 0 for no effect and ±100 for the full control effect; nearly all actives have a fitted effect of over 80% in size
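Inhibition of chaperonin ATP hydrolysis is measured as reduced ADP production, detected by competitive TR-FRET in which signal falls with ADP. Final enzyme 25 nM and ATP 10 uM, reacted 30 min at 37°C.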
aSyn rescue: inhibitors of alpha-synuclein toxicity in yeast; AID 652106; Potency, µM (top dose mostly 46.1 µM), for the others: top-dose growth rescue (activation), actives largely listed as activators; Yeast expressing alpha-synuclein, growth rescue, BacTiter-Glo, 24 h; 370,000 tested, 0.14% active; also: % of control where 0% means no effect; nearly all actives have a fitted effect of over 65% in size
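Rescue of yeast growth: cells expressing toxic alpha-synuclein, induced in galactose at OD600 0.02, incubated with compound 24 h at 30 C. ATP luminescence quantified growth; inhibitors of toxicity appear as activators.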
Abeta yeast res: restores growth of yeast expressing A-beta42 peptide. yeast expressing A-beta42, growth rescue, OD600, 48 h; response scale: 0% DMSO, 100% iron-clioquinol control. Potency, µM (highest dose often 46.1 µM), most hits filed as activators. 410,000 tested, 0.063% active; also: nearly all actives have a fitted effect of over 55% in size
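Yeast growth medium received pinned compounds, then yeast cells expressing toxic A-beta were added; plates incubated at 30 C for 48 hr. Growth read as absorbance at 600 nm, normalized to DMSO and equimolar FeCl3 plus clioquinol controls.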
FUS yeast rescue: FUS proteinopathy suppression in yeast. S. cerevisiae FUS-expressing, growth rescue, OD600, 24 h. Potency, µM (doses to about 76.6 µM), usual class: activators. 390,000 tested, 0.24% active. AID 1347120;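 also: plate controls were DMSO vehicle for no effect and reference control for full effect; nearly all actives have a fitted effect of over 55% in size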
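Compound concentration series was pinned onto galactose-induced FUS-expressing yeast seeded at OD 0.005. Plates sat 24hr at 30C; absorbance at 600 nm gave growth. DMSO served as background control.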
ClpP mod: qHTS Assay for Activators of ClpP. 340,000 tested, 1.9% active. AID 651965, 2013. Potency, µM (highest dose often 57.5 µM), for the others: at the top dose activity change, negative = active. ATP-dependent Clp protease proteolytic subunit (Bacillus subtilis (strain 168)), P80244. purified B. subtilis ClpP, FRET peptide cleavage, 20 min; active = well fitted falling curve with a large enough effect; inconclusive = small, poorly fitted or top-dose-only effect; inactive = no such curve, though single readings can be large or run the other way; also: the source files actives as falling curves though it sought activators and does not explain the sign; nearly all actives have a fitted effect of over 65% in size
Target sequence (P80244 whole entry, looked up): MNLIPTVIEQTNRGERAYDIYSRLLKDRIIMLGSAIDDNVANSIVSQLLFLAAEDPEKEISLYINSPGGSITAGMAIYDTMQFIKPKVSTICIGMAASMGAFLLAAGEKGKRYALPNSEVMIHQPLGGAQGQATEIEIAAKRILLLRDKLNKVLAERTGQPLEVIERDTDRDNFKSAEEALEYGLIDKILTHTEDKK
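Buffer: 100 mM Tris/HCl pH8, 100 mM KCl, 0.05% low protease BSA, 2.5% glycerol, 0.01% Tween-20. ClpP 10 microg/mL final; 20 min RT; delta FRET normalized to ADEP and DMSO controls.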
* marks the source's active call; other numbers are inactive results; [ ] = another dose, or the depositor's remark. Unless noted, calls follow the shape of the dose curve; as a rule, active = well fitted curve in the direction sought with a large enough effect; inconclusive = small, poorly fitted or top-dose-only effect, or another doubt; inactive = no such curve, though single readings can be large; an effect the other way counts as inactive or inconclusive. Potency is read from the fitted curve at half-maximal effect.

How did O=C(NC[C@H]1CCCO1)c1cccc2c1C(=O)c1ccc(-c3ccc(F)cc3OCc3ccccc3)cc1S2(=O)=O do in these assays?
TDP43 rescue: -2%; Mm-Cpn inhibitor: -4%; aSyn rescue: inconclusive; Abeta yeast res: inactive; FUS yeast rescue: 22µM*; ClpP mod: -3%

What do the screens show for `CC1=C(C(=O)NCc2cccc(F)c2)C2(CCCCC2)OC1=O`?
TDP43 rescue: 14%; Abeta yeast res: inactive; FUS yeast rescue: inactive; ClpP mod: -5%

What do the screens show for `Cc1ccc2oc(-c3ccc(NC(=O)c4cccnc4)cc3)nc2c1`?
TDP43 rescue: inconclusive; Mm-Cpn inhibitor: -3%; aSyn rescue: -3%; Abeta yeast res: inactive; FUS yeast rescue: inactive; ClpP mod: 51%

How did COc1ccccc1CCNC(=O)C(=O)NCC(c1ccco1)S(=O)(=O)c1ccc(C)cc1 (stereo not given) do in these assays?
TDP43 rescue: -24%; Abeta yeast res: inactive; FUS yeast rescue: inconclusive; ClpP mod: 1%

How did CCOC(=O)c1c(-c2ccccc2)nc2c(C)cccn12 do in these assays?
TDP43 rescue: -68%; Mm-Cpn inhibitor: 0%; aSyn rescue: -29%; Abeta yeast res: inactive; FUS yeast rescue: inactive; ClpP mod: -6%

How did COc1cc(C2C(C(=O)Nc3ccccc3)=C(C)Nc3nnnn32)cc(OC)c1OC (stereo not given) do in these assays?
TDP43 rescue: -22%; Abeta yeast res: inactive; FUS yeast rescue: inactive; ClpP mod: -4%

Results for CCn1cc(C(=O)Nc2ccc(OC)c(S(=O)(=O)N3CCCCC3)c2)c(=O)c2ccc(C)nc21 ?
TDP43 rescue: -6%; Mm-Cpn inhibitor: -2%; aSyn rescue: -20%; Abeta yeast res: inactive; ClpP mod: 32µM*

How did COC(=O)N1C(=O)[C@](c2ccsc2)(C(C)C)N1C(=O)OC do in these assays?
TDP43 rescue: 20µM*; Mm-Cpn inhibitor: 1%; aSyn rescue: -5%; Abeta yeast res: inactive; FUS yeast rescue: inactive; ClpP mod: -2%

What do the screens show for `COc1ccc(-c2csc(C(O)c3ccc(F)c(F)c3)n2)cc1` (stereo not given)?
TDP43 rescue: inconclusive; aSyn rescue: 11µM*; Abeta yeast res: inactive; FUS yeast rescue: inactive; ClpP mod: -4%

How did NC(=Nc1nc(-c2ccccn2)cc2ccccc12)c1ccccn1 do in these assays?
TDP43 rescue: 3.2µM*; aSyn rescue: inconclusive; Abeta yeast res: inconclusive; ClpP mod: 1%

How did COc1ccc(NC(=O)c2cccc(Oc3ccccc3)c2)cn1 do in these assays?
TDP43 rescue: 11µM*; Mm-Cpn inhibitor: -18%; aSyn rescue: 10%; Abeta yeast res: inactive; FUS yeast rescue: inactive

Results for N#CC(c1ccc([N+](=O)[O-])cc1)C(CC(=O)c1ccccc1)c1ccccc1 (stereo not given) ?
TDP43 rescue: -12%; aSyn rescue: 1%; Abeta yeast res: inactive; FUS yeast rescue: inactive

Results for COc1ccc2oc(C(=O)OCC(=O)N3CCCCC3C)c(C)c2c1 (stereo not given) ?
TDP43 rescue: 10%; Mm-Cpn inhibitor: -1%; aSyn rescue: -1%; Abeta yeast res: inactive; ClpP mod: 8.9µM*

How did COC(=O)c1cnc2c(C(F)(F)F)cccc2c1OC do in these assays?
TDP43 rescue: 18%; Mm-Cpn inhibitor: 2%; aSyn rescue: -3%; Abeta yeast res: inactive; FUS yeast rescue: inactive; ClpP mod: 16µM*

How did Cn1c2ccccc2c2cnn(CC(=O)O)c(=O)c21 do in these assays?
TDP43 rescue: 3%; Mm-Cpn inhibitor: -2%; aSyn rescue: -4%; Abeta yeast res: inactive; FUS yeast rescue: inactive; ClpP mod: 32µM*

Results for O=C(Nc1ccc2c(c1)OCCO2)C1C(c2ccccc2)=Nc2ccccc2N1C(=O)c1cccnc1 (stereo not given) ?
TDP43 rescue: -20%; aSyn rescue: -2%; Abeta yeast res: inactive; FUS yeast rescue: 7.9µM*; ClpP mod: -19%

What do the screens show for `O=C(CCc1ccccc1)N1CCN(c2ccccn2)CC1`?
TDP43 rescue: -25%; Mm-Cpn inhibitor: -4%; aSyn rescue: -1%; Abeta yeast res: inactive; ClpP mod: inconclusive

Results for Cc1cc(N2CCOCC2)nc(SCc2ccc(Cl)cc2Cl)n1 ?
TDP43 rescue: 35µM*; Mm-Cpn inhibitor: -3%; aSyn rescue: -6%; Abeta yeast res: inactive; FUS yeast rescue: inconclusive; ClpP mod: -5%

Results for COc1ccc(C(=O)c2sc(NC(C)C)nc2N)cc1OC ?
TDP43 rescue: -17%; Mm-Cpn inhibitor: 1%; aSyn rescue: -16%; Abeta yeast res: inactive; FUS yeast rescue: inactive; ClpP mod: 25µM*

How did COc1ccc(C2Nc3cccc(O)c3C(=O)N2Cc2ccccc2)cc1COc1ccc(NC(C)=O)cc1 (stereo not given) do in these assays?
Abeta yeast res: inactive; FUS yeast rescue: 11µM*

What do the screens show for `Cc1cc(N2CCN(Cc3ccccc3)CC2)n2nc(C)c(-c3ccccc3)c2n1`?
TDP43 rescue: -13%; Mm-Cpn inhibitor: 0%; aSyn rescue: -5%; Abeta yeast res: inactive; FUS yeast rescue: inactive; ClpP mod: 32µM*

Results for O=C(CCn1cccn1)NCc1ccc(Cl)cc1 ?
TDP43 rescue: 17%; Abeta yeast res: inactive; FUS yeast rescue: inactive; ClpP mod: 0%

How did COc1ccc(-c2nc(CNC(=O)NC3CCCCC3)c(C)o2)cc1 do in these assays?
TDP43 rescue: 18%; Abeta yeast res: inactive; FUS yeast rescue: inactive; ClpP mod: -19%

What do the screens show for `COc1cccc(NC(=O)Nc2c(-c3ccc(F)cc3)nc3ncccn23)c1`?
FUS yeast rescue: inactive

How did COC(CNC(=O)c1c[nH]c2ccc(S(=O)(=O)N3CCC4(CC3)OCCO4)cc2c1=O)OC do in these assays?
TDP43 rescue: -28%; Mm-Cpn inhibitor: 0%; aSyn rescue: -4%; Abeta yeast res: inactive; FUS yeast rescue: inactive; ClpP mod: 22µM*

How did O=C(NCCc1ccccc1)c1ccc(S(=O)(=O)N2CCCCC2)cc1 do in these assays?
TDP43 rescue: 5%; aSyn rescue: 1%; Abeta yeast res: inactive; FUS yeast rescue: inactive; ClpP mod: -2%
